The results in this text go back to PubChem BioAssay (NCI).

Assay [1] is described as follows: NCI Yeast Anticancer Drug Screen. Data for the rad50 strain (AID 155).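 Also: 0% = growth of vehicle-only cultures of the same strain.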 To be noted: S. cerevisiae rad50 strain growth inhibition; at 50.0 µM; active compounds read high. The essentials:
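DNA repair mutant yeast, compound exposure, growth read-out; inhibition is taken relative to vehicle.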

Assay [2] in a line: NCI Yeast Anticancer Drug Screen. Data for the mec2-1 strain (AID 157). To be noted: S. cerevisiae mec2-1 strain, at 50.0 µM, active compounds read high. The essentials: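 Cells of the genetically defined mec2-1 yeast strain are incubated with test compound. Inhibition of growth is calculated against vehicle-treated controls.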
Assay [3] is described as follows: NCI Yeast Anticancer Drug Screen. Data for the sgs1 mgt1 strain (AID 161).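 Also: 0% = growth of cultures given vehicle only.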 The following applies: S. cerevisiae sgs1 mgt1 strain, at 50.0 µM, active compounds read high. The essentials:
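Genetically altered yeast, compound exposure, growth inhibition relative to vehicle.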

Assay [4] can be described thus: NCI Yeast Anticancer Drug Screen. Data for the cln2 rad14 strain (AID 165).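 Also: 0% = growth equal to vehicle treated cultures.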 To be noted: S. cerevisiae cln2 rad14 strain, at 50.0 µM, active compounds read high. The essentials: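 The screen exposed genetically defined yeast (cln2 rad14) to test compounds and scored growth inhibition relative to vehicle-treated controls.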
Assay [5] in a line: NCI Yeast Anticancer Drug Screen. Data for the bub3 strain (AID 167). The following applies: S. cerevisiae bub3 mutant strain, at 50.0 µM, active compounds read high. The gist of the method: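 In this screen, a yeast mutant lacking normal mitotic checkpoint function is challenged with compound. Relative growth versus vehicle gives the inhibition value.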
Assay [6] in a line: NCI Yeast Anticancer Drug Screen. Data for the mlh1 rad18 strain (AID 175). To be noted: S. cerevisiae mlh1 rad18 strain growth inhibition; at 50.0 µM; active compounds read high. The essentials: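 Compound-treated yeast growth, normalised to vehicle controls. Strain bears defined DNA repair mutations.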

The structures appear in SMILES notation. Compounds without any hit were thinned out: in the full panel of roughly 79,000, 15% have a hit. A number with no mark means an inactive call. Active and inactive are the calls of the source. Rule as the data show it: active = growth inhibition above about 70%; inactive = the rest. Where a SMILES comes first, the peptide text is derived from it. [ ]: non-standard residue; d: D form. ξ: configuration not given here. ξF = NC(Cc1ccccc1)C(=O)O

`Cc1ccc2nc(-c3ccc(CSC(=N)N)cc3)oc(=O)c2c1`: the growth inhibition in assay [1] is 40.2%; in assay [2], 43.5%; in assay [3], 45.6%; in assay [4], 20.9%; in assay [5] it was 19.1%; in assay [6] it was 42%.
For the molecule `Brc1ccc(-c2nnc(-c3ccc(Br)cc3)o2)cc1`, the growth inhibition was 14.8% in assay [1]; -4.6% in assay [2]; -0.8% in assay [3]; -4.7% in assay [4]; 0.25% in assay [5]; 1.4% in assay [6].
`O=C1C2C3CCC(O3)C2C(=O)N1Cc1ccccc1CN1C(=O)C2C3CCC(O3)C2C1=O` (stereo unspecified): the growth inhibition is 82% (active) in assay [1]; 95.2% (active) in assay [2]; 89.2% (active) in assay [3]; 98.6% (active) in assay [4]; 98.1% (active) in assay [5]; 95.8% (active) in assay [6].
For `O=C(Nc1cccc([N+](=O)[O-])c1)N1CCCC1`, the growth inhibition in assay [1] was -7.1%; in assay [2], -16.4%; in assay [3], -7.75%; in assay [4] it was -3.9%; in assay [5], -7.5%; in assay [6], -20.6%.
`COc1ccc(-c2cc(=O)c3c(O)cc(O)c(-c4cc(-c5cc(=O)c6c(O)cc(OC)cc6o5)ccc4OC)c3o2)cc1`: the growth inhibition in assay [1] was 39.1%; in assay [2] it was 17.1%; in assay [3], 5.55%; in assay [4] it was 24.6%; in assay [5] it was 27.3%; in assay [6], 20%.
In the case of `Cc1cn(C2CC(N(C)C)C(CO)O2)c(=O)[nH]c1=O` (stereo unspecified), the growth inhibition in assay [1] is -28.2%; in assay [2] it was -25.8%; in assay [3], -18.4%; in assay [4], 12.3%; in assay [5] it was -28.3%; in assay [6], -34.8%.
Regarding `CC12C(=O)OC(=O)C1C1C=CC2C1` (stereo unspecified), the growth inhibition in assay [1] was 20.2%; in assay [2], 6.15%; in assay [3], -18.2%; in assay [4], -64.5%; in assay [5], -0.35%; in assay [6], 5.05%.
As to `O=C(O)COc1ccc(F)c(F)c1F`, the growth inhibition in assay [1] is -16.1%; in assay [2] it was 4.5%; in assay [3], 21.1%; in assay [4] it was -9.6%; in assay [5] it was -2.75%; in assay [6] it was -20.1%.
As to `O=c1[nH]n(Cc2ccccn2)c2ccc([N+](=O)[O-])cc12`, the growth inhibition was 4.1% in assay [1]; -7.8% in assay [2]; -26.8% in assay [3]; 0.95% in assay [4]; 6.45% in assay [5]; -14.2% in assay [6].
Consider `NC(Cc1ccccc1)C(=O)NCC(=O)O` (stereo unspecified) (H-[ξF]-Gly-OH), for which the growth inhibition in assay [1] is -7.45%; in assay [2], 8.65%; in assay [3] it was -6.35%; in assay [4] it was -26.4%; in assay [5], -11.7%; in assay [6] it was -12.3%.
Take `Cc1cccc(C)c1NC(=O)Oc1ccc(Cl)cc1Cc1ccccc1`: the growth inhibition in assay [1] is 98.5% (active); in assay [2], 99.5% (active); in assay [3], 99.6% (active); in assay [4] it was 98.9% (active); in assay [5] it was 99.3% (active); in assay [6], 99.3% (active).
`CCc1ccc(OC(C)=O)cc1`: the growth inhibition in assay [1] is 12.5%; in assay [2], 10.6%; in assay [3], -13.2%; in assay [4], -21.7%; in assay [5], 6.6%; in assay [6], 15.6%.
Regarding `COC(=O)C1(C)CCCC2(C)c3cc(OC)ccc3C(=O)C(Cl)C12` (stereo unspecified), the growth inhibition was 7.8% in assay [1]; 0.15% in assay [2]; 6.45% in assay [3]; -13.8% in assay [4]; 26.4% in assay [5]; 5.7% in assay [6].
With `CCCC1(c2ccccc2)OCC(CO)O1` (stereo unspecified), the growth inhibition is 15% in assay [1]; 9.35% in assay [2]; -17.4% in assay [3]; 6.4% in assay [4]; 4.1% in assay [5]; 4.25% in assay [6].
With `CC1CCCN(P(c2ccccc2)N2CCCC(C)C2)C1` (stereo unspecified), the growth inhibition in assay [1] is 25%; in assay [2] it was 4.6%; in assay [3], 16.4%; in assay [4], 15.4%; in assay [5], 26%; in assay [6], 13%.
For `Cc1ccc(N=Nc2ccc(O)c(CN(C)C)c2)cc1`, the growth inhibition in assay [1] was -14.6%; in assay [2], -9.15%; in assay [3], -24.4%; in assay [4], -39.8%; in assay [5], 18%; in assay [6] it was -17.1%.
As to `COc1ccc(/C=C2\N=C(c3ccc(Cl)cc3)OC2=O)cc1Br`, the growth inhibition is 10.2% in assay [1]; -2.15% in assay [2]; 21.5% in assay [3]; 5% in assay [4]; 12.8% in assay [5]; 17.3% in assay [6].
Consider `CCOC(=O)/C=C(/C)N(CC)CC`, for which the growth inhibition in assay [1] was 23.9%; in assay [2], -4%; in assay [3] it was 12.2%; in assay [4] it was 11.3%; in assay [5], -5.05%; in assay [6], 19.9%.
With `O=c1[nH]cnc2nn(C3OC(CO)C(O)C3O)nc12` (stereo unspecified), the growth inhibition in assay [1] is 10.7%; in assay [2], 11.5%; in assay [3], 1.5%; in assay [4], 11.2%; in assay [5], -7.2%; in assay [6], 23.6%.
Regarding `NC(=O)c1cccc(NC=O)c1`, the growth inhibition in assay [1] is 5.3%; in assay [2] it was 6%; in assay [3], 22.1%; in assay [4], 29.7%; in assay [5], 4.45%; in assay [6], 25.8%.
As to `c1ccc2c(c1)ncn2C1CCCCO1` (stereo unspecified), the growth inhibition was 4.7% in assay [1]; -9.8% in assay [2]; -16.8% in assay [3]; 0.9% in assay [4]; -7.45% in assay [5]; -38.3% in assay [6].
